The structures appear in SMILES notation. Screen size: about 1,400 compounds; about 1,100 (79%) were called active.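 Rule for the calls: active = fitted half-maximal concentration of a falling signal no higher than twice the top valid dose in every test run; inconclusive = runs disagree, or flat partial inhibition, or poor fit; inactive = every run inactive: flat, wrong direction, or potency beyond limit.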 So high a share suggests a set chosen from earlier hits. Only a sample is shown. Potency and affinity values are given separately.

A short description of this assay: inhibitors of clade B AD8 Env fusion, dose response, cell-based, cherry-pick (AID 652062). As to conditions: HeLa-AD8 Env / CEM-CCR5 cell fusion, luciferase; at 35 µM (top of the series) unless noted.
For the compound `C[C@H]1CN([C@@H](C)CO)S(=O)(=O)c2ccc(-c3cccc(F)c3)cc2O[C@H]1CN(C)S(=O)(=O)c1ccccc1`, the activity change, negative = inhibition is -18.9%.

Take `CCOC(=O)C(C)Oc1cccc2c(=O)n(CC(=O)NCCc3ccc(OC)c(OC)c3)ccc12` (stereo not given): the activity change, negative = inhibition came out at 3.5%.

As for `CC(C)(C)c1ccc(-n2ncc3c2CCCC3NC(=O)CN2CCCC2=O)cc1` (stereo not given), the activity change, negative = inhibition was -53.4%.

`c1ccc(CSc2nnc([C@@H]3CCCN3)o2)cc1`: the activity change, negative = inhibition was 25%.

`Cc1ccccc1S(=O)(=O)NC(=O)C1(C)CCN1C(=O)CCc1ccc(Cl)cc1Cl` (stereo not given): the activity change, negative = inhibition was -6.19%.

On to `C[C@H](CO)N1C[C@H](C)[C@H](CN(C)Cc2ccccc2)Oc2c(NC(=O)Nc3ccc4c(c3)OCO4)cccc2C1=O`, for which the activity change, negative = inhibition was found to be 19.6% [at 16 µM].

Regarding `CNC[C@H]1Oc2c(NC(=O)Nc3ccc(C(F)(F)F)cc3)cccc2C(=O)N([C@@H](C)CO)C[C@H]1C`, the activity change, negative = inhibition came to 50.6%.

As for `CC(C)CC#Cc1ccc2c(c1)O[C@@H](CN(C)C(=O)C1CCCCC1)[C@H](C)CN([C@@H](C)CO)S2(=O)=O`, the activity change, negative = inhibition is -88.1%.

As for `CCOc1ccc2c(c1)-c1c(ssc1=S)C(C)(C)N2C(=O)c1ccco1`, the activity change, negative = inhibition is -10.3%.

Consider `COc1cc(OC)cc(C(=O)N[C@H](C(=O)NCCc2c[nH]c3ccccc23)C(C)C)c1`, for which the activity change, negative = inhibition was -23.6%.

For the compound `C[C@H]1CN([C@@H](C)CO)C(=O)c2cc(NS(C)(=O)=O)ccc2O[C@@H]1CN(C)Cc1ccc(Cl)c(Cl)c1`, the activity change, negative = inhibition was 37.5%.

For `C[C@H]1CN([C@@H](C)CO)C(=O)Cc2cc(N(C)C)ccc2O[C@H]1CN(C)Cc1ccc(Cl)c(Cl)c1`, the activity change, negative = inhibition stood at 15.3%.

For the compound `C[C@@H]1CN([C@@H](C)CO)C(=O)c2cccc(NS(=O)(=O)c3ccc(F)cc3)c2O[C@@H]1CN(C)Cc1ccc(-c2ccccc2)cc1`, the activity change, negative = inhibition turned out to be 44.3% [at 16 µM].

With `Cn1cc(S(=O)(=O)N2CCOCC2)cc1C(=O)Nc1cccc(Cl)c1`, the activity change, negative = inhibition is -9.96%.

Take `COc1ccc(-c2nn(C)c(=O)c3ccccc23)cc1NC(=O)Cn1nc(C)c2ccccc2c1=O`: the activity change, negative = inhibition was 6.7%.

As for `Cc1cc(C(C)(C)C)oc1C(=O)N(CC(=O)NC1CCCC1)Cc1ccc(Cl)cc1`, the activity change, negative = inhibition is -9.64%.

Take `Cc1ccccc1-n1c(=O)c2ccccc2n2cnnc12`: the activity change, negative = inhibition came out at 40.3%.

Regarding `CCOC(=O)C1CCN(C(=O)c2ccc3c(c2)C(=O)N(c2ccccc2C)C3=O)CC1`, the activity change, negative = inhibition was found to be 68.2%.

For `CCN(CC)CCN(C(=O)c1cc(Cl)sc1Cl)c1nc2cc3c(cc2s1)OCO3`, the activity change, negative = inhibition turned out to be 54.2%.

Regarding `O=C(NCC[C@@H]1CC[C@@H](NS(=O)(=O)c2ccccc2F)[C@@H](CO)O1)c1ccc(F)cc1`, the activity change, negative = inhibition was determined as 36%.

As to `Cc1nc2sc(C(c3ccco3)N3CCC(Cc4ccccc4)CC3)c(O)n2n1` (stereo not given), the activity change, negative = inhibition was determined as 111%.

`O=C(CNC(=O)c1cccc(-n2cccc2)c1)Nc1ccccc1Br`: the activity change, negative = inhibition stood at 4.51%.

For the compound `Nc1nonc1C(=O)NCCNCc1c(OCc2ccccc2F)ccc2ccccc12`, the activity change, negative = inhibition came out at 10.1%.

On to `O=C(CCNC(=O)c1ccc(Br)cc1)NNC(=O)COc1ccccc1F`, for which the activity change, negative = inhibition stood at 9.15%.

On to `O=C(Nc1cc(Cl)cc(Cl)c1)C(c1ccccc1)N1CCCCC1` (stereo not given), for which the activity change, negative = inhibition is -7.46%.

With `C[C@H]1CN([C@@H](C)CO)C(=O)c2ccccc2-c2ccccc2CO[C@H]1CN(C)S(=O)(=O)c1ccccc1C#N`, the activity change, negative = inhibition worked out at 30.6%.

Consider `CCN1CCN(S(=O)(=O)c2ccc(Cl)c(C(=O)Nc3ccccc3N3CCCC3)c2)CC1`, for which the activity change, negative = inhibition came out at 48.8%.

With `CO[C@@H]1CN(C)C(=O)c2cc(NC(=O)Nc3ccc(Cl)cc3)ccc2OC[C@H](C)N(C)C[C@H]1C`, the activity change, negative = inhibition is -19.7%.

Regarding `C[C@H](CO)N1C[C@H](C)[C@H](CN(C)S(=O)(=O)c2ccc(C#N)cc2)Oc2ncc(/C=C/c3ccccc3)cc2C1=O`, the activity change, negative = inhibition came to 16.9% [at 16 µM].

Regarding `C[C@@H]1CN([C@H](C)CO)C(=O)c2cc(C#Cc3ccncc3)cnc2O[C@@H]1CN(C)S(=O)(=O)c1ccccc1F`, the activity change, negative = inhibition was -27%.

Consider `S=c1nc[nH]c2c1[nH]c1ccc(Cl)cc12`, for which the activity change, negative = inhibition stood at 149%.

For `N#Cc1ccc(CSc2nnc(COc3ccccc3)n2-c2ccccc2)cc1`, the activity change, negative = inhibition was 7.17%.

On to `C[C@H]1CN([C@@H](C)CO)C(=O)c2cc(NS(=O)(=O)c3ccc(F)cc3)ccc2O[C@H]1CN(C)S(=O)(=O)c1ccc(F)cc1`, for which the activity change, negative = inhibition stood at 7.89%.

Take `CCCNC(=O)C[C@H]1C[C@H]2c3cc(NC(=O)CN(C)C)ccc3O[C@H]2[C@H](CO)O1`: the activity change, negative = inhibition was -19.9% [at 16 µM].

As to `CCCNC(=O)C[C@@H]1C[C@@H]2c3cc(NC(=O)Cc4ccncc4)ccc3O[C@@H]2[C@H](CO)O1`, the activity change, negative = inhibition is -27.5%.

Take `CCCNC(=O)C[C@H]1C[C@H]2c3cc(NC(=O)Cc4ccncc4)ccc3O[C@H]2[C@H](CO)O1`: the activity change, negative = inhibition is -15.2%.

Turning to `CCCNC(=O)C[C@@H]1C[C@@H]2c3cc(NC(=O)CN(C)C)ccc3O[C@@H]2[C@H](CO)O1`, the activity change, negative = inhibition amounted to 48.2%.

Turning to `C[C@H](CO)N1C[C@H](C)[C@@H](CN(C)CC2CC2)Oc2ccc(NS(C)(=O)=O)cc2CC1=O`, the activity change, negative = inhibition turned out to be 4.33%.

Regarding `C[C@@H]1CN([C@@H](C)CO)C(=O)Cc2cc(NC(=O)c3ccncc3)ccc2O[C@H]1CN(C)Cc1ccc(Cl)c(Cl)c1`, the activity change, negative = inhibition was -39.7%.

Regarding `C[C@H]1CN([C@@H](C)CO)C(=O)Cc2cc(N(C)C)ccc2O[C@H]1CN(C)CC1CC1`, the activity change, negative = inhibition was determined as 11.8%.

Turning to `Nc1ccc(S(=O)(=O)c2ccc(N3CCOCC3)c(N)c2)cc1`, the activity change, negative = inhibition was -17.7%.

In the case of `COc1ccccc1-c1ccc2c(c1)O[C@H](CN(C)S(=O)(=O)c1ccccc1)[C@H](C)CN([C@H](C)CO)S2(=O)=O`, the activity change, negative = inhibition was 18.5%.

As to `Cc1ccc(S(=O)(=O)N(C)C[C@H]2Oc3cc(-c4cccc(F)c4)ccc3S(=O)(=O)N([C@H](C)CO)C[C@H]2C)cc1`, the activity change, negative = inhibition is -33.7%.

For the compound `COc1ccc2c3c(n(C)c2c1)[C@@H](CO)N(C(=O)C1CCOCC1)CC31CCN(Cc2cccc(F)c2)CC1`, the activity change, negative = inhibition was -3.19%.

For `COc1ccc2c3c([nH]c2c1)[C@@H](CO)N(C(=O)Nc1cccc(F)c1)CC31CCN(S(=O)(=O)c2ccccc2)CC1`, the activity change, negative = inhibition is -99.7%.

For the compound `COc1ccc2c3c(n(C)c2c1)[C@@H](CO)N(C(=O)Nc1ccc(F)cc1)CC31CCN(Cc2cccc(F)c2)CC1`, the activity change, negative = inhibition was -2.46%.

As to `COc1ccc2c3c([nH]c2c1)[C@H](CO)N(C(=O)Nc1cccc(F)c1)CC31CCN(S(=O)(=O)c2ccccc2)CC1`, the activity change, negative = inhibition was -57.4%.

In the case of `CC1(C(=O)NCc2ccc3c(c2)OCO3)CCN1Cc1csc2ccccc12` (stereo not given), the activity change, negative = inhibition is -11%.

`CCNC1CCC(Nc2ccnc3cc(Cl)ccc23)CC1` (stereo not given): the activity change, negative = inhibition is -25.4%.

As to `CCCCCCc1nc2ccccc2c(=O)n1NC(=O)c1c(O)c2c(n(CC(C)C)c1=O)CCCC2`, the activity change, negative = inhibition was -7.39%.
